Assay outcomes as filed in PubChem.
Compounds with a hit are over-represented: about 7.3% of the library has one in this group of screens.
Tau fluor counter: counter-screen for tau fibril formation inhibitors. tau K18 P301L Alexa594 fluorescence, heparin fibrillization. Potency, µM (highest dose often 57.7 µM), inactives show at the top dose activity change, negative = decrease. 280,000 compounds, 0.93% hits. AID 1463; also: nearly all actives have a fitted effect of over 55% in size
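Human tau K18 P301L (15 uM unlabeled, 0.24 uM Alexa 594-labeled) in 100 mM sodium acetate pH 7 with 20 uM heparin, 6 hr at 37 C. ThT 30 uM added, 1 hr ambient; Alexa 594 FP and total fluorescence read at 555/632 nm.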
RORgamma inh: ROR gamma (mouse) transcription inhibition. P51450. Drosophila S2 Gal4-RORgamma UAS-luciferase reporter, 20 h. Potency, µM (doses to about 53.6 µM), for inactives: at the highest dose activity change, negative = inhibition, actives largely listed as inhibitors. 310,000 compounds, 5.4% hits; also: nearly all actives have a fitted effect of over 60% in size
Target sequence (P51450 whole entry, looked up, the tested form may be a part): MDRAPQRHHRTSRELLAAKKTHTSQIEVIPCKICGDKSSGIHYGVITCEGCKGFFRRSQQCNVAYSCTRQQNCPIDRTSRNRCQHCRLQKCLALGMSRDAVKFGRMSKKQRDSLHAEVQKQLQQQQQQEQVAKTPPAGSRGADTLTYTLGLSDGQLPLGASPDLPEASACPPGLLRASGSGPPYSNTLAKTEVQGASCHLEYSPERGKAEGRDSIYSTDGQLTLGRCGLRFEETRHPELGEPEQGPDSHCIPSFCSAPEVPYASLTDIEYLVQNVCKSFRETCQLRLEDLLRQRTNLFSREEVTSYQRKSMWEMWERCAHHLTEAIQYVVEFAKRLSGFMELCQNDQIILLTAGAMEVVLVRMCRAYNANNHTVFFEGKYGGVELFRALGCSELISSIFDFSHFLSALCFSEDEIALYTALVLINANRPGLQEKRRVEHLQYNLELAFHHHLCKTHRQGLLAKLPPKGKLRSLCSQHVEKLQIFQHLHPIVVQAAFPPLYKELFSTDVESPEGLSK
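Stably transfected Drosophila Schneider cells are the test system, with ROR gamma fused to Gal4 and luciferase under UAS control; luminescence is read after 20 hr of 700 uM copper sulfate induction at ambient temperature.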
VP16 counter: counter-screen for ROR gamma inhibitors: Gal4-VP16 reporter. Potency, µM (top dose mostly 53.6 µM), without a hit: top-dose activity, negative = inhibition, most hits filed as inhibitors. 310,000 compounds, 3.5% hits. Drosophila S2 Gal4-VP16 UAS-luciferase, luminescence, 20 h;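 also: Gal4-VP16 expression switched on by copper sulfate through the metallothionein promoter; nearly all actives have a fitted effect of over 50% in size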
Tau fibril ThT: inhibitors of human tau fibril formation, thioflavin T binding; Potency, µM (titrated, usually from 57.4 µM), without a hit: top-dose activity, negative = inhibition, hits mostly inhibitors; AID 1460; recombinant tau K18 P301L (four-repeat tau fragment), heparin-induced fibrillization, ThT fluorescence; 270,000 compounds, 2.1% hits; P10636; also: nearly all actives have a fitted effect of over 55% in size
Target sequence (P10636 561-689 P618L limits assumed): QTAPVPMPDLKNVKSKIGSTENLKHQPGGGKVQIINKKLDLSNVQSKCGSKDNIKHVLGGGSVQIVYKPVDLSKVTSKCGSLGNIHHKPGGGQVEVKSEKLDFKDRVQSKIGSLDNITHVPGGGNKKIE
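Tau K18 P301L fragment (15 uM unlabeled plus 0.24 uM Alexa 594-labeled) in 100 mM sodium acetate pH 7 with compound, fibrillization induced by 20 uM heparin for 6 hr at 37 C. Thioflavin T (30 uM) added, fluorescence read after 1 hr (ex 450, em 510 nm).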
Tau fibril FP: inhibitors of human tau fibril formation; K18 P301L tau heparin fibrillization, Alexa594 FP, 6 h; Potency, µM (series often up to 57.7 µM), for the others: at the top dose activity, negative = inhibition, most hits filed as inhibitors; 280,000 compounds, 0.39% hits; also: nearly all actives have a fitted effect of over 55% in size
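Human K18 P301L fragment (15 uM unlabeled plus 0.24 uM Alexa 594-labeled) in 100 mM sodium acetate pH 7 with compound, aggregation induced by 20 uM heparin for 6 hr at 37 C. ThT (30 uM) added for 1 hr, then Alexa 594 FP read.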
* marks the source's active call; other numbers are inactive results; ? = inconclusive; . = no result shown; [ ] = another dose, or the depositor's remark. Calls follow the shape of the dose curve; as a rule, active = well fitted curve in the direction sought with a large enough effect; inconclusive = small, poorly fitted or top-dose-only effect, or another doubt; inactive = no such curve, though single readings can be large; an effect the other way counts as inactive or inconclusive. % is scaled to controls: 0 for no effect and ±100 for the full control effect; potency is read from the fitted curve at half-maximal effect.

SMILES | Tau fluor counter | RORgamma inh | VP16 counter | Tau fibril ThT | Tau fibril FP
CC(C)C[C@H](NC(=O)CNC(=O)[C@@H]1CCCN1C(=O)[C@H](CCCNC(=N)N)NC(=O)[C@H](CC(=O)O)NC(=O)[C@@H](NC(=O)[C@H](CC(N)=O)NC(=O)[C@@H](NC(=O)[C@H](CC(=O)O)NC(=O)CNC(=O)[C@@H](NC(=O)[C@@H](NC(=O)[C@H](C)NC(=O)[C@@H](N)CCC(N)=O)[C@@H](C)O)C(C)C)C(C)C)[C@@H](C)O)C(=O)N[C@@H](CC(C)C)C(=O)N[C@@H](CC(=O)O)C(=O)N[C@@H](CC(C)C)C(=O)N[C@@H](CCCCN)C(=O)O | . | 12% | -10% | . | .
COC(=O)c1c(NC(=S)Nc2ccccc2Cl)sc(C)c1C | ? | 2.8µM* | 6.3µM* | ? | -7%
O=C(N/N=C/c1ccc(O)cc1)c1cccc(N/N=C/c2ccc(O)cc2)c1 | 14µM*[quencher] | -1% | 2% | 5µM* | 5%
CCNC(=S)N(CCc1c(C)[nH]c2ccc(Cl)cc12)Cc1ccco1 | 13µM*[quencher] | ? | ? | -17% | ?
CN(NS(=O)(=O)c1ccc(Cl)cc1)c1ncc(C(F)(F)F)cc1Cl | -18% | 2.2µM* | 3.2µM* | -9% | -4%
COc1ccccc1N(O)C1CC(=O)N(c2ccc(F)cc2)C1=O (configuration not stated) | 16µM*[quencher] | -14% | 5%[0.365 µM] | 14µM* | ?
C#CCN[C@@H]1CCc2ccccc21 | . | 11% | 0% | . | .
Cc1cc(/C=C2/NC(=O)N(Cc3ccccc3F)C2=O)c(C)n1C | -19% | -6% | 10% | ? | -4%
CCN1CCc2nc3sc(C(=O)Nc4cccnc4Cl)c(N)c3cc2C1 | . | -26% | -4% | . | .
Cc1ccc(C(=O)NC(=S)NCc2cccnc2)cc1C | -3% | 13µM* | ? | -7% | 8%
CCc1nnc(NC(=O)CSc2nnc(-c3ccccc3NC(=O)c3ccccc3)o2)s1 | -13% | 2.2µM* | 3.5µM* | -9% | -1%
COc1cc(C(=O)Oc2ccccc2/C=N/NC(=O)c2ccc(Cl)cc2Cl)cc(OC)c1OC | -22% | 7.1µM* | 11µM* | -23% | -14%
Cc1ccc(Cc2nc3ccccc3nc2SCC(=O)N2CCc3ccccc32)cc1 | -1% | . | . | -2% | 5%
CC1(OC(=O)C2CCCC2)C(=O)C=C2C=C(c3ccsc3)N(CC3CC3)C=C2C1=O (configuration not stated) | -12%[11.6 µM] | 24% | 3% | ? | -1%[11.6 µM]
Cc1cc(C)cc(NC(=O)CC2Oc3ccc(C)cc3NC2=O)c1 (configuration not stated) | . | -20% | -1% | . | .
CC1(OC(=O)CCc2ccccc2)C(=O)C=C2C=C3CCCN3C=C2C1=O (configuration not stated) | -24%[11.6 µM] | -9% | 1% | 3.5µM* | ?
O=C(Nc1cc(Cl)cc(Cl)c1)c1ccc(F)c(S(=O)(=O)N2CCN(c3ccccc3F)CC2)c1 | -30% | . | . | 4% | 20µM*
C[C@@H](NC(=O)c1nc[nH]c1C(=O)NCC(=O)OCc1ccccc1)c1ccccc1 | . | 8.9µM* | ? | . | .
COc1ccc(C(=O)c2cn(Cc3ccc(F)cc3)c3c(F)cc(F)cc3c2=O)cc1 | -4% | . | . | 1% | 5%
c1ccc(CN2C3=NCCN3c3ccccc32)cc1 | 4% | -22% | -5% | 6% | 5%
O=C(CNc1ccc2c(c1)OCO2)N/N=C\c1cn(Cc2ccccc2)c2ccccc12 | 10µM*[quencher] | 13µM* | ? | ? | 2%
CCN(CC)c1ccc(/C=N/NC(=O)Nc2ccccc2)cc1 | 14µM*[quencher] | ? | ? | 14µM* | 2%
CC1(C)O[C@@H]2C[C@H]3[C@@H]4CCC5=CC(=O)C=C[C@]5(C)[C@@]4(F)[C@@H](O)C[C@]3(C)[C@]2(C(=O)CO)O1 | -8% | ? | 3% | -8% | 10%
COc1ccc(/C=C/C(=O)Nc2ccc3nc4n(c(=O)c3c2)CCCC4)cc1OC | -13% | -18% | -1% | ? | -2%
CCN(CC)c1ccc(NC(=O)CCc2nc3cccnc3n2Cc2cccs2)c(C)c1 | -18% | . | . | -17% | 3%
SMILES | Tau fluor counter | RORgamma inh | VP16 counter | Tau fibril ThT | Tau fibril FP
COc1ccc(Cl)cc1-c1n[nH]c(=S)n1C1CCCCC1 | -12% | 4µM* | 7.9µM* | ? | ?
COCCNC(=S)N(CCc1c(C)[nH]c2ccccc12)Cc1ccco1 | ? | -25% | -1% | -13% | ?
CC(=O)c1c(C)c(C)c2n1CCn1c(C)ccc1-2 | ? | -5% | 16% | 16µM* | -17%
CNc1ccc(/C=C(\CCC(=O)O)c2nc3ccccc3s2)cc1[N+](=O)[O-] | ? | 29% | -9% | 3.2µM* | -16%
CCOC(=O)C1=C(C)Nc2ncnn2C1c1c[nH]c2ccccc12 (configuration not stated) | 8% | 10µM* | 0% | 4% | 9%
CCCCCCN1C=CC=C/C1=C\C=C(C#N)C#N | ? | 7% | -5% | 16µM* | ?
O=[N+]([O-])c1cc(S(=O)(=O)C(F)(F)F)ccc1Sc1nc2ccccc2[nH]1 | 13µM*[quencher] | ? | ? | 25µM* | -14%
Cc1nn(C(=O)CCC(=O)NCCc2ccccc2)c2ccccc12 | . | 6% | 3% | . | .
O=S1(=O)C=C(Sc2nnc(-c3ccccc3)o2)c2ccccc21 | 2% | 1.8µM* | 3.2µM* | ? | ?
CCN(CC)C(=O)Cn1cc(C(=O)C(=O)N2CCN(c3ccc(OC)cc3)CC2)c2ccccc21 | . | 3% | 7% | . | .
CC(=O)n1cc(N(C(=O)CCl)c2ccc([N+](=O)[O-])cc2)c2ccccc21 | ? | ? | ? | 28µM* | -7%
O=C(NCC1CCCO1)c1ccc2c(c1)N(Cc1ccccc1)C(=O)CS2 (configuration not stated) | . | 2% | 6% | . | .
NC(C(=O)O)c1cc(O)c(Cl)c(O)c1 (configuration not stated) | 4% | . | . | 9% | -2%
C=CCN1CCc2c(cc(O)c(O)c2Cl)C(c2cccc(C)c2)C1 (configuration not stated) | -21% | -36% | 0% | -17% | 10%
CCOC(=O)N1CCN(C(=O)c2ccc3c(=O)n(Cc4ccc(OC)cc4)c(=S)[nH]c3c2)CC1 | -23% | 26% | ? | -11% | ?
Cc1ccc(C)c(NC(=O)c2nnn(Cc3ccc(F)cc3Cl)c2N)c1 | ? | . | . | 2% | ?
C=CCc1cccc(/C=N/NC(=O)CNc2cccc3ccccc23)c1O | -5% | 0.56µM* | 1.1µM* | 2% | 4%
C[C@H]1[C@H](C)CC[C@]2(C(=O)O)CC[C@]3(C)C(=CC[C@@H]4[C@@]5(C)C[C@@H](O)[C@H](O)C(C)(C)[C@@H]5CC[C@]43C)[C@H]12 | -1% | 10µM* | ? | -2% | -4%
COc1ccc(CCNC(=S)NC(=O)c2cccc(Cl)c2)cc1OC | ? | 11µM* | ? | ? | 7%
COc1ccc(C(=O)N/N=C(/C)c2ccc(N3CCCCC3)cc2)cc1 | -4% | -17% | -1% | ? | 10%
Cc1ccc(NC(=O)CN2C(=O)/C(=C3\SC(=S)N(C4CCS(=O)(=O)C4)C3=O)c3ccccc32)cc1 (configuration not stated) | -20% | -5% | -2% | -13% | 5%
CCC(=O)NC1=C(NC(C)c2ccccc2)C(=O)c2ccccc2C1=O (configuration not stated) | -11% | -24% | ? | ? | 2%
CC(NC(=O)CSc1nc2ccccc2c(=O)[nH]1)c1ccccc1 (configuration not stated) | -4% | ? | ? | -4% | -6%
